# Assay outcomes: PubChem BioAssay, National Center for Advancing Translational Sciences (NCATS)
# DT40 TDP1 CPT – growth inhibition of DT40 Tdp1-/-;hTDP1 cells with camptothecin (screen for TDP1 inhibitors); chicken DT40 Tdp1-/-;hTDP1 cells + 20 nM CPT, ATP luminescence, 48 h; Potency, µM (series often up to 46.2 µM), without a hit: top-dose activity change, negative = growth inhibition, actives largely listed as inhibitors; 420,000 tested, 12% active; note: potency is the fitted concentration of half-maximal effect; nearly all actives have a fitted effect of over 55% in size
#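 Cell growth measured by CellTiter-Glo luminescence after a minimum 48 h, 37 C compound exposure with 20 nM CPT in Tdp1-knockout DT40 cells stably expressing hTDP1, seeded 400/well; qHTS titration format.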
# CtBP-E1A blk – inhibitors of CtBP/E1A interaction | 340,000 tested, 0.49% active | AID 651724 | AlphaScreen GST-E1A/His-CtBP binding, 1536-well; stronger effect = lower value | activity change, % (test concentration not listed); in the data active = activity change below about -65%; inconclusive = mostly about -30% to -63%
#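 Homogeneous bead-based format: GST-tagged E1A captured on glutathione donor beads, His-tagged CtBP on nickel acceptor beads; compounds precede bead addition by 2 h at 37 °C.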
# Six1-Eya2 blk – blocks human Six1 binding to Eya2 | AID 651725 | AlphaScreen GST-Six1/His-Eya2 binding, biochemical; stronger effect = lower value | Q15475+O00167 | activity change, % (no concentration beside the values) | 360,000 tested, 0.56% active; in the data active = activity change below about -65%; inconclusive = mostly about -30% to -63%
#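 AlphaScreen luminescence read after one hour at 37 °C in darkness. Pin-transferred compounds met GST-Six1 and His-Eya2 protein (5X stock 250 nM/500 nM) plus glutathione donor and Ni-chelate acceptor beads (5X, 50 ug/mL).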
# DT40 TDP1 no CPT – qHTS for Inhibitors of human tyrosyl-DNA phosphodiesterase 1 (TDP1): qHTS in cells in absence of CPT | DT40 Tdp1-/- hTDP1 cells, no CPT, ATP luminescence, 48 h | 420,000 tested, 15% active | Potency, µM (top dose mostly 46.2 µM), for the others: at the top dose activity change, negative = growth inhibition, most hits filed as inhibitors; note: potency is the fitted concentration of half-maximal effect; nearly all actives have a fitted effect of over 55% in size
#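 No-CPT arm: Tdp1-/-;hTDP1 DT40 cells (400/well) plus compounds, incubated ≥48 hr at 37 °C. Readout CellTiter-Glo luminescence.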
# TDP1 inh – blocks human tyrosyl-DNA phosphodiesterase 1. Potency, µM (top dose mostly 130 µM), for inactives: at the top dose activity change, negative = inhibition, most hits filed as inhibitors. recombinant TDP1, AlphaScreen DNA substrate cleavage. 350,000 tested, 0.28% active. Q9NUW8; note: potency is the fitted concentration of half-maximal effect; nearly all actives have a fitted effect of over 40% in size
#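 Recombinant E. coli-expressed Tdp1 (1 nM) preincubated with compound 15 min at RT, then 5'-biotin/3'-phosphotyrosine-FITC DNA substrate (15 nM) added for 5 min. AlphaScreen beads (10 ug/ml) added, 10 min RT; tyrosine-FITC cleavage read as signal loss.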
# IL-1B inflam inh – inhibitors of inflammasome signaling (IL-1 beta secretion). AID 743279. activity change, % at 57.5 µM. THP-1 LPS/ATP IL-1B secretion, AlphaLISA, 16 h; stronger effect = lower value. 360,000 tested, 4.7% active; in the data active = activity change below about -50%; inconclusive = mostly about -30% to -49%
#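 Secreted IL-1B measured by AlphaLISA bead assay after 16 h compound exposure of THP-1 cells; compounds (final up to 57.5 uM) added 1 h before LPS (250 ng/mL) and ATP (1.25 mM) stimulation; lower signal means less secretion.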
# * hit, by the source's call; ? = inconclusive; / = no result shown; ! = not active in a repeat; [ ] = another dose, or the depositor's remark. Sampled rows, rich in hits. Any-hit rate of the full collection: about 18%. Unless noted, calls come from the whole dose curve; as a rule, active = well fitted curve in the direction sought with a large enough effect; inconclusive = small, poorly fitted or top-dose-only effect, or another doubt; inactive = no such curve, though single readings can be large; an effect the other way counts as inactive or inconclusive. % is set by controls: 0 for no effect and ±100 for the full control effect.
SMILES,DT40 TDP1 CPT,CtBP-E1A blk,Six1-Eya2 blk,DT40 TDP1 no CPT,TDP1 inh,IL-1B inflam inh
CC(C)(C)OC(=O)NCc1ccc(CNC(=O)c2nc[nH]c2C(=O)N2CCN(c3ccccc3)CC2)cc1,?,-12.8,-6.6,25.9µM*,5.3%,17.8
CN1CCN(c2ccc(Cl)cc2NC(=O)CN2C(=O)NC(C)(c3ccccc3)C2=O)CC1 (stereo not given),?,-0.7,0.3,?,0.0%,-8.3
COc1ccc(C(=O)N(Cc2sccc2C)C2CCS(=O)(=O)C2)cc1Cl (stereo not given),?,/,/,18.4µM*,8.6%,/
Cc1cccc(NC(=O)C(=O)NCC(c2cccnc2)N2CCc3ccccc3C2)c1C (stereo not given),16.4µM*,/,/,16.4µM*,-1.3%,/
Cn1c(C(=O)N2CCC(C(=O)N3CCOCC3)CC2)cc2sccc21,-6.5%,-1.7,2.9,-5.0%,1.1%,13.5
Cc1cccc(NC(=S)NCCO)c1C,-10.5%,2.5,0.9,-2.6%,-2.8%,18.3
Cc1ccc(-c2csc(N(Cc3ccccc3)C(=O)COc3ccccc3)n2)cc1,?,8.0,2.0,?,5.9%,-10.6
CCCCC[C@H]1CN(C2CCCCC2)C(=O)[C@@H]1CC(=O)NCc1ccccc1,11.2µM*,2.0,3.1,12.6µM*!,/,?
Cc1ccc(-c2csc(NC(=O)CN3CCOCC3)n2)cc1,16.4µM*,-5.7,-4.6,16.4µM*,/,15.8
CC(C)(C)OC(=O)NCCCCCNC(=O)c1nc[nH]c1C(=O)N1CCc2ccccc2C1,?,-9.2,-14.0,?,2.3%,10.2
Cc1cccc(N(CC(=O)NC(C)(C)C)C(=O)CS(=O)CC(=O)Nc2ccc(F)cc2)c1 (stereo not given),-9.1%,8.2,-0.4,-24.8%,0.0%,3.2
CC(C)n1c(O)c(N=NC(=O)CNC(=O)c2cccnc2)c2ccccc21,-25.3%,-0.7,3.3,-10.6%,4.9%,-1.8
CCc1ccc(S(=O)(=O)NCCOc2cccc3cccnc23)cc1,?,0.0,3.4,-29.9%,2.7%[56.1 µM],30.3
CCS(=O)c1ccccc1C(=O)OCC(=O)Nc1cccc(S(=O)(=O)N2CCCCC2)c1 (stereo not given),11.6µM*,0.5,-2.6,5.8µM*,4.0%,3.6
O=C(N[C@@H](Cc1ccccc1)C(=O)N[C@@H](Cc1ccccc1)C(=O)O)OCc1ccccc1,-2.1%,7.6,0.9,11.4%,-0.8%,28.2
COCCCn1c(=N)c(C(N)=S)cc2c(=O)n3cccc(C)c3nc21,18.4µM*,-21.7,?,23.1µM*,/,-68.2*
O=C(CCN1C(=O)c2ccccc2S1(=O)=O)Nc1cc(Cl)ccc1Cl,-9.9%,-1.7,2.1,2.8%,3.9%,-8.3
O=C(O)c1ccc(N/N=C/c2ccnc3ccccc23)cc1,-29.2%,?,-19.7,-29.0%,/,?
COC(=O)[C@@]1(Cc2ccccc2)[C@H]2C(=O)N(C)C(=O)[C@H]2[C@H]2CN=C(SCc3ccccc3)N21,14.6µM*,-11.6,2.9,?,-2.5%[56.1 µM],3.7
COCc1[nH]nc2c1C(c1ccc(OC)cc1)C(C#N)=C(N)O2 (stereo not given),?,-9.8,1.9,-17.8%,0.0%,-13.4
CC(c1nc2ccccc2n1Cc1ccccc1)n1c(-c2cnccn2)nc2ccccc21 (stereo not given),14.6µM*,5.2,-14.4,20.6µM*,/,24.0
O=C(Nc1cc(Sc2ccccn2)cc([N+](=O)[O-])c1)c1cccc(F)c1,?,-14.2,-24.0,?,-5.5%,-22.5
